High-throughput results as filed in PubChem.
APP 5UTR inh: APP translation inhibition | SH-SY5Y APP 5'UTR-luciferase reporter, luminescence | inhibition, % at 2 µM | 190,000 tested, 0.82% active;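 active means inhibition above a set limit, derived from the sample mean plus 3 SD, cut at about 45% in these data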
IEC-6 tox: IEC-6 cytotoxicity, counter-screen for KLF5 inhibitors. AID 1825. luminescence viability. inhibition, % at 5 µM. 290,000 tested, 0.78% active;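 further: 0% = plate median of test compound wells and 100% = cytotoxic reference compound wells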
Ba/F3 V617F tox: reduce viability of Ba/F3 cells dependent on JAK2V617F; 220,000 tested, 1.1% active; AID 1446; inhibition, % at 5.6 µM; Ba/F3 EpoR-JAK2V617F viability, ATP luminescence;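 active means inhibition above the campaign mean plus 3 SD over all tested compounds, cut at about 24% in these data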;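 further: cytokine-independent growth of Ba/F3 cells driven by EpoR plus mutant JAK2; 0% = DMSO-treated cells and 100% = JAK inhibitor I control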
BaF3 tox: reduces parental Ba/F3 cell viability, JAK2V617F counter-screen; AID 1486; 220,000 tested, 1.1% active; inhibition, % at 5.6 µM; CellTiter-Glo ATP luminescence;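 active means inhibition above a per-campaign cutoff, the mean inhibition of all tested compounds plus 3 SD, cut at about 27% in these data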;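 further: 0% = DMSO wells and 100% = JAK Inhibitor I control wells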
KLF5 inhibitor: inhibitors of KLF5 expression | DLD-1 KLF5 promoter-luciferase reporter, luminescence | inhibition, % at 5 µM | 290,000 tested, 0.23% active | AID 1700;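 active means inhibition above a per-plate limit of that plate's mean compound inhibition plus 3 SD, cut at about 60% in these data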;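 further: 0% = DMSO wells and 100% = LY294002 at 200 µM; higher means less KLF5 promoter-driven luciferase light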
IEC-6 tox confirm: IEC-6 cytotoxicity, confirmation assay | shares compounds with IEC-6 tox | IEC-6 rat intestinal epithelial viability, luminescence | inhibition, % at 5 µM | 1,900 tested, 63% active | AID 1907;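 further: 0% = vehicle and 100% = reference cytotoxic drug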
Starred values were filed as active, the others as inactive; x = no result given. Only some compounds are listed: those with a hit (about 1.9% of all), similar ones and a draw of the others. Unless noted, no stated cut-off is given here; in the data, active means inhibition above about 22%; inactive means the rest.

SMILES	APP 5UTR inh	IEC-6 tox	Ba/F3 V617F tox	BaF3 tox	KLF5 inhibitor	IEC-6 tox confirm
Cc1ccccc1CN1CCN(Cc2ccc3cccc(F)c3n2)CC1CCO (stereo not given)	x	6	x	x	-6	x
O=C(Cc1cccc2ccccc12)Nc1ccc(Br)cc1C(=O)O	x	25*	x	x	9	3
CC1(C)CC(N2CCCCC2)=CC(=[N+]2CCCCC2)C1	8	23*	84*	68*	-14	25*
CNc1nc2cc([N+](=O)[O-])c([N+](=O)[O-])cc2nc1NC	-18	40*	75*	69*	-32	34*
Cc1ccc(NC(=O)O/N=C/c2ccc(N(C)C)cc2)cc1	x	-12	x	x	-24	x
CCNc1ccc(C(=O)OCC)cc1NC(=O)c1cccc(N(C)C)c1	81*	64*	82*	77*	57	58*
COc1ccc(CNC(=O)c2nc(S(=O)(=O)Cc3ccccc3)ncc2Cl)cc1	x	50*	x	x	20	22*
O=C(OCn1ncc(Br)c(Br)c1=O)c1ccccc1Cl	x	23*	40*	37*	9	54*
CCOC(=O)c1ccc(NC(=O)CN2C(=O)C(CC)SC(CC)C2=O)cc1 (stereo not given)	-3	2	-1	4	-29	x
Cc1cccc(S(=O)(=O)Nc2nc3ccccc3nc2OC(C)C)c1	x	0	x	x	-8	x
CCOC(=O)c1ccc(NC(=O)Nc2ccon2)cc1	x	87*	88*	88*	60	65*
COc1ccc(NC(=O)CSc2nc3ccccc3n2-c2ccccc2)c([N+](=O)[O-])c1	10	1	2	5	-11	x
CCN1CCS/C1=C/C=C/C1=[N+](CC)CCS1	-14	27*	99*	81*	-28	30*
Clc1ccc(-n2nnnc2-c2ccccc2)cc1	4	6	4	3	-3	x
C/C(=N\NC(=O)c1ccc(F)cc1)c1ccccn1	x	32*	x	x	38	98*
COc1ccccc1CNC(=O)c1sccc1-c1ccccc1	x	2	x	x	14	x
C/C(=N/NC(=O)c1ccncc1)c1ccccc1	x	-5	x	x	-19	x
COc1cc2ncnc(Nc3ccc4c(c3)OCO4)c2cc1OC	x	27*	x	x	-34	58*
Cc1sc2ncnc(NCCCn3ccnc3)c2c1C	-8	-4	-1	3	-18	x
Cc1cccc2sc(NC(=O)c3ccc(OCC4CCCO4)cc3)nc12 (stereo not given)	-55	-2	1	8	-29	x
O=C(Nc1ccccc1)Nc1cccc(Cl)c1Cl	-55	7	-2	5	-15	x
Cc1ccc(NC(=O)CCc2c[nH]c3ccccc23)nc1	x	70*	x	x	51	42*
CN(C(=O)CSc1nc(N)cc(N)n1)C1CCS(=O)(=O)C1 (stereo not given)	x	-1	x	x	-21	x
Cc1ccc(-c2csc(NC(=O)/C=C/c3ccco3)c2C(=O)O)cc1	-63	1	-1	4	-130	x
Nc1nc(Nc2ccc(Cl)cc2)nc2ccccc12	-115	17	6	4	32	x
SMILES	APP 5UTR inh	IEC-6 tox	Ba/F3 V617F tox	BaF3 tox	KLF5 inhibitor	IEC-6 tox confirm
Cc1cccc(C(=O)Nc2ccccc2SCC2CSc3nc4ccccc4c(=O)n32)c1 (stereo not given)	-11	66*	-2	1	-26	44*
Cc1ccc(NC(=O)N2CCCCC2)cc1[N+](=O)[O-]	x	1	2	0	-37	x
CS(=O)(=O)c1ncc(Cl)c(C(=O)Nc2ccc3ccccc3c2)n1	96*	24*	83*	52*	5	21
Cn1cc([N+](=O)[O-])c(C(=O)Nc2sc3c(c2C#N)CCC3)n1	x	92*	x	x	14	29*
Cc1ccc(S(=O)(=O)/N=C(/Nc2ccc3[nH]c(=O)[nH]c3c2)c2ccc(F)cc2)cc1	6	1	2	6	-53	x
CCCn1c(SCC(=O)NC2CCCCC2)nnc1-c1ccco1	x	-5	x	x	-12	x
CC1(C)CC(=O)c2sc(NC(=O)C(C)(C)C)nc2C1	-29	0	-4	0	-49	x
COc1cc2ncnc(NCc3cccc(F)c3F)c2cc1OC	x	35*	x	x	-9	28*
Cc1cc(C)cc(NS(=O)(=O)c2ccc3c(c2)c(=O)n(C)c(=O)n3C)c1	15	35*	49*	67*	33	33*
COc1ccccc1C(=O)OCC(=O)NC1CCCC1	x	-2	x	x	-30	x
COc1cc(Cl)c(NS(=O)(=O)c2cc3[nH]c(=O)c(=O)[nH]c3cc2C)c(OC)c1	x	-1	x	x	2	x
COc1ccc(/C=N/Nc2snc(SC)c2C#N)cc1OC	-92	41*	0	3	-21	31*
CC(=O)Nc1ccc(NS(=O)(=O)c2cc(-c3cnc(C4CC4)o3)ccc2C)cc1	x	23*	x	x	-42	24*
COc1ccccc1C(=O)NNC(=S)NC(=O)c1cccs1	x	48*	x	x	60	28*
COc1cc(Nc2c3c(nc4ccccc24)CCC3)cc(OC)c1OC	x	85*	x	x	54	58*
Nc1nc(-c2cccnc2)nn1C(=O)c1ccccc1Cl	-8	36*	-4	-1	-4	4
CCN(CC)CCn1c2ccccc2c2nc3ccc([N+](=O)[O-])cc3cc21	x	36*	78*	76*	10	32*
O=C(Nc1ccc(-n2ccc(C(F)(F)F)n2)cc1)Nc1cccc(Cl)c1	x	23*	54*	63*	-55	48*
O=c1[nH]n(Cc2ccccc2)c(=O)c2ccccc12	-3	31*	3	6	-6	38*
N#CC1=C(N)Oc2cc(N)ccc2C1c1cccc(Br)c1 (stereo not given)	x	81*	x	x	61	54*
COc1ccc(S(=O)(=O)Nc2cc(Cl)ccc2OC)cc1	87*	68*	81*	72*	59	53*
COc1ccc(C2=NS(=O)(=O)N(C)C(C(=O)NCc3cccs3)=C2)cc1OC	x	10	x	x	-37	x
Cc1ccccc1NS(=O)(=O)c1ccc(N2CCCC2=O)cc1	74*	55*	85*	72*	55	44*
CCOC(=O)N1CCN(Cc2ccccc2Cl)CC1	-15	2	1	1	-8	x
C#CC(=O)N(c1ccc(OC)c(OC)c1)C(C(=O)NC1CCCC1)c1cccs1 (stereo not given)	17	100*	99*	52*	-2	79*
SMILES	APP 5UTR inh	IEC-6 tox	Ba/F3 V617F tox	BaF3 tox	KLF5 inhibitor	IEC-6 tox confirm
Cc1ccc(OCC(O)CNC2CCCC2)c(C)c1 (stereo not given)	x	1	x	x	-50	x
CCN(CC(=O)NCc1ccc(F)cc1)C(=O)/C=C/c1ccc(OC)cc1	x	3	x	x	-26	x
CCC(C(=O)NC1CCCCC1)N(Cc1cccs1)C(=O)CCC(=O)Nc1cc(C)on1 (stereo not given)	x	11	x	x	6	x
Cn1c2ccccc2c2cnn(CC(=O)O)c(=O)c21	-24	-4	1	3	-23	x
CCOC(=O)c1[nH]c2c(c1C)C(=O)CC(c1ccc(F)cc1)C2 (stereo not given)	92*	42*	56*	56*	11	60*
O=C(Nc1ccccc1SCC1CSc2nc3ccccc3c(=O)n21)c1ccccc1 (stereo not given)	-5	50*	-1	4	8	32*
